Here are results for seven sequences from the supplement of paper PMC6555819.

Experiment in all cases: PBM binding z-score (relative to random genomic background probes); higher = stronger binding; sequences stand for … in GC…GCGATTGACAGCGTAGAATGAAGG
Assay [1] concerns RARb homodimer (NR concentration 270 nM). In a few lines: (§1)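 Binding z-scores take random background probes as their reference. They come from custom Agilent 4×180K protein-binding microarrays incubated 1 h with ligand-free nuclear receptor dimers, with antibodies against each partner (one per run) detecting binding. Scanned fluorescence was regression-normalized.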
In assay [2] the test system is RARg:RXRa (NR concentration 270 nM, RXRa partner concentration 90 nM). In outline: as §1
Assay [3] relates to RARg homodimer (NR concentration 270 nM). In outline: as §1
Assay [4] relates to RXRa DBDmut IVT, anti-RXR (DBD mutation: RXRa K156A/R161A, NR concentration 90 nM). In outline: as §1
Assay [5] relates to RXRa homodimer (NR concentration 180 nM). In outline:
as §1

Assay [6] deals with THRa:RXRa (NR concentration 90 nM, RXRa partner concentration 90 nM). In outline:
as §1

Assay [7] concerns THRa homodimer (NR concentration 90 nM). In outline:
as §1

The test system of assay [8] is VDR homodimer (NR concentration 270 nM). In a few lines: as §1

On to CGAACTAGGTCACCAGGACATTGAAGAGGTTGGA, for which the PBM binding z-score stood at 3.54 in assay [1]; 4.42 in assay [2]; 5.21 in assay [3]; 1.95 in assay [4]; 3.45 in assay [5]; 3.48 in assay [6]. In addition, the values for the PBM binding z-score in assay [7] and in assay [8] were 2.06 and 1.1, respectively.

Regarding ATCAAAAGGTCGAAGGTGAGTATACCCACCCGAA, the PBM binding z-score in assay [1] worked out at 2.75; in assay [2] it was 4.51; in assay [3], 4.34; in assay [4] it was 1.27; in assay [5], 5.55; in assay [6], 2.26. In addition, the PBM binding z-score in assay [7] is -0.268; in assay [8], 0.86.

Turning to CGAACTAGGTCAAAGGACAGTAAAAGGCGACGTA, the PBM binding z-score in assay [1] amounted to 2.85; in assay [2], 4.05; in assay [3], 4.79; in assay [4], 1.33; in assay [5], 3.25; in assay [6], 2.75. For the same sequence, the PBM binding z-score in assay [7] came to 0.556; in assay [8], 0.392.

For the sequence ATATGTAGGTTAGGGTCATTTAGAAAGTAGGGAA, the PBM binding z-score in assay [1] was determined as 3.38; in assay [2], 3.86; in assay [3], 2.8; in assay [4], 2.29; in assay [5], 5.07; in assay [6], 4.06. The values for the PBM binding z-score in assay [7] and in assay [8] were 3.22 and 3.84, respectively.

Turning to TAGCCAAGGTCAGATCGGGCCAGTATACGCTATA, the PBM binding z-score was 3.41 in assay [1]; 4.59 in assay [2]; 5.1 in assay [3]; 1.75 in assay [4]; 3.58 in assay [5]; 4.32 in assay [6]. Also, the figures for the PBM binding z-score in assay [7] and in assay [8] were 1.09 and 1.11, respectively.

As for ATATGTAGGTCAGCTGGGGTCATTCAGACTAGGC, the PBM binding z-score in assay [1] stood at 5.26; in assay [2], 6.13; in assay [3], 6.32; in assay [4], 2.43; in assay [5], 6.85; in assay [6], 5.44. The results for the PBM binding z-score in assay [7] and in assay [8] were 3.41 and 5.57, respectively.

For ATCGAATGGTCGAAGGTGAGTATACCCACCCGAA, the PBM binding z-score is 0.0928 in assay [1]; 0.392 in assay [2]; 0.497 in assay [3]; -0.884 in assay [4]; 0.585 in assay [5]; 0.0175 in assay [6]. In addition, the PBM binding z-score was -0.459 in assay [7] and -0.194 in assay [8].
